A selection: hits, their analogues and other compounds. The true share with any hit is near 2.4%.
D2 ag-1 = Beta-Arrestin HTS for Positive Allosteric Modulators of the Human D2 Dopamine Receptor: Agonists | D(2) dopamine receptor (Homo sapiens), P14416 | DiscoveRx PathHunter D2 beta-arrestin, luminescence, 90 min; 100% = 57 uM dopamine signal | activation, % (concentration not given with the values) | 360,000 compounds, 0.084% hits | AID 624465, 2012; in the data active means activation above about 40%; inconclusive means between about 15% and that limit
Target sequence (P14416 whole entry, looked up): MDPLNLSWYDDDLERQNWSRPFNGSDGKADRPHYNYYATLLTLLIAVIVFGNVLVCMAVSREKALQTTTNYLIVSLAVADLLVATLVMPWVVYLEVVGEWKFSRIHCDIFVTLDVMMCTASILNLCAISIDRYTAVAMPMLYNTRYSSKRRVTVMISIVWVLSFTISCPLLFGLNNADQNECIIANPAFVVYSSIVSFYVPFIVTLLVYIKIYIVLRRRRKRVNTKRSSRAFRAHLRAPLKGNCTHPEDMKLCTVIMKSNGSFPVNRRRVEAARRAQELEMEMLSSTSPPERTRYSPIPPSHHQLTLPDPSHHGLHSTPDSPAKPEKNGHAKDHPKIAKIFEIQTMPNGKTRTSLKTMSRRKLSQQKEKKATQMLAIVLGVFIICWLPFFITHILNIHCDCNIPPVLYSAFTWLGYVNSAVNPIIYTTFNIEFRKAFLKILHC
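DiscoveRx PathHunter D2 beta-arrestin cells (2,100/well) attached overnight, then compound-stimulated 90 min at 37 C in HBSS/10 mM HEPES/0.1% Tween-20 buffer; beta-galactosidase complementation read by luminescence after 1 h at ambient temperature. Dopamine 57 uM final (EC100) as control.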
D2 PAM-1 = Beta-Arrestin HTS for Positive Allosteric Modulators of the Human D2 Dopamine Receptor: Potentiators; potentiation, % (concentration not given with the values); D(2) dopamine receptor (Homo sapiens), P14416; 360,000 compounds, 0.23% hits; DiscoveRx D2 beta-arrestin cells, luminescence, 90 min; 100% = 57 uM dopamine signal; in the data active means potentiation above about 50%; inconclusive means mostly about 30% to 49%
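PathHunter beta-arrestin assay in DiscoveRx D2 cells. Compounds were added with an EC20 of dopamine (50 nM final) for 90 min at 37 deg C. Luminescence was read 1 h after detection reagent, with 57 uM dopamine as the EC100 control.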
D2 ag-2 = HTS Assay for Allosteric Agonists of the Human D2 Dopamine Receptor: Primary Screen for Agonists | 340,000 compounds, 0.53% hits | D(2) dopamine receptor (Homo sapiens), P14416 | activation, % at 2 µM | HEK293 T-REx D2 cells, calcium flux agonist mode;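 active means activation over 3 SD above normal in the single-dose calcium agonist read, cut at about 30% in these data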
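In this primary screen, compounds producing a positive calcium signal within 180 s of addition to tetracycline-induced, force-coupled HEK293 Trex D2 cells are flagged; cells are dye-loaded with a no-wash calcium kit beforehand.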
D2 PAM-2 = HTS Assay for Positive Allosteric Modulators of the Human D2 Dopamine Receptor: Primary Screen for Potentiators; D(2) dopamine receptor (Homo sapiens), P14416; HEK293 T-REx D2, calcium flux, EC20 dopamine potentiation; potentiation, % at 10 µM; 340,000 compounds, 0.34% hits; AID 485347, 2010;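 active means potentiation over 3 SD above the plate norm, cut at about 30% in these data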
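Tetracycline-induced Hek293 Trex D2 cells, force-coupled to calcium, loaded with no-wash calcium dye. Compound added with 180 s kinetic read for agonism, then EC20 dopamine and a further 180 s read for potentiation.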
D2 antagonist = HTS Assay for Allosteric Antagonists of the Human D2 Dopamine Receptor: Primary Screen for Antagonists; D(2) dopamine receptor (Homo sapiens), P14416; AID 485344, 2010; HEK293 TREx D2 cells, calcium flux, dopamine EC80; 340,000 compounds, 2% hits; inhibition, % at 10 µM; in the data active means inhibition above about 30%; inactive means below that, where a call was filed
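HEK293 T-REx D2 cells, tet-induced, calcium dye no-wash. Cpd pintool add, 180 s kinetic, then EC80 DA, 180 s kinetic. Ca flux read.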
A number is an active result; i = inactive; ? = inconclusive; nt = not tested or not shown.

SMILES	D2 ag-1	D2 PAM-1	D2 ag-2	D2 PAM-2	D2 antagonist
Cc1cccc2c1-c1sc(C(=O)N(C)c3cccc(Cl)c3)cc1CO2	nt	nt	i	i	nt
Cc1cccc(N2CCN(C(=O)COc3ccc4c(C)cc(=O)oc4c3C)CC2)c1C	i	i	i	39	i
O=C1CSC(=S)N1/N=C/c1cc(Br)c(O)c(Br)c1	i	i	85	i	i
CCOC(=O)CN(C(=O)CSc1nnc2c(n1)[nH]c1ccccc12)c1ccccc1	i	i	i	i	i
COc1ccc(S(=O)(=O)/N=C2/C=CC(=O)C(C)=C2C)cc1	i	i	i	i	i
Cc1ccccc1CSc1nnnn1-c1ccc(C(N)=O)cc1	i	i	i	i	i
CC(NC(=O)CN(C)CC(=O)Nc1ccccc1Br)c1ccccc1 (stereo unspecified)	i	i	i	i	i
Cc1ccc(C(=O)NCC(C)(C)O)cc1	i	i	i	i	38
CCN(CC)S(=O)(=O)c1ccc(OCC(=O)NC(=O)c2ccccc2OC)c([N+](=O)[O-])c1	i	55.4	i	i	i
O=C(Nc1ccccn1)c1ccc(Cl)c(S(=O)(=O)N2CCOCC2)c1	i	i	i	i	i
Cc1ccc(CNC(=O)CSc2c(C(C)C)cnc3c2c(=O)n(C)c(=O)n3C)cc1	nt	nt	i	i	nt
Cc1nc2ccccc2c(=O)n1/N=C/c1ccccc1O	i	i	i	i	i
CCC(C)(C)C(=O)Nc1nnc(CCc2ccccc2)s1	i	i	i	i	43.8
CCOC(=O)C1=C(COC(=O)C(CC)c2ccccc2)NC(=O)NC1C (stereo unspecified)	i	i	i	30	i
Cc1ccccc1Cn1ccc(NC(=O)c2nn(C)cc2[N+](=O)[O-])n1	i	i	i	i	31.0
CCCNCC1C(Oc2ccc(Cl)cc2)C(=O)N1c1ccccc1C (stereo unspecified)	i	i	i	i	50.9
CCOCCCNC(=O)NC(CCC(C)C)c1c(-n2cccc2)sc2c1CCN(C)C2 (stereo unspecified)	nt	nt	i	i	nt
CCCN1CCC2(CC1)NC(C(=O)O)Cc1c2[nH]c2ccccc12 (stereo unspecified)	i	i	i	i	i
CCOCCCNC(=O)Cc1ccc(F)cc1	nt	nt	i	i	i
COc1cccc(NC(=O)/C=C/c2ccccc2[N+](=O)[O-])c1	i	i	i	i	i
CCOC(=O)C1CCN(CC(=O)N2CCc3ccccc32)CC1	i	i	nt	nt	nt
CCOC(=O)c1c(C)oc2c1c1c(c3ccccc32)OCN(Cc2cccnc2)C1	?	113	i	i	i
CCOC(=O)c1ccc(NC(=O)C(C)N(c2ccc(OCC)cc2)S(C)(=O)=O)cc1 (stereo unspecified)	nt	nt	i	i	nt
O=C(Nc1ccccc1)/C(=C/c1ccccc1)NC(=O)c1ccco1	i	i	i	i	30
N/C(Cc1ccc(Cl)cc1)=N\OC(=O)Cc1ccc([N+](=O)[O-])cc1	?	86	i	i	i
SMILES	D2 ag-1	D2 PAM-1	D2 ag-2	D2 PAM-2	D2 antagonist
O=C(O)c1ccc2noc(-c3ccccc3)c2c1	i	i	i	i	i
COc1ccccc1NC(=O)CSc1nnc(-c2ccco2)n1N	i	i	i	i	34
CN1CCN(C2Cc3cc(F)ccc3Sc3ccc(Cl)cc32)CC1 (stereo unspecified)	i	i	nt	nt	nt
O=C(NC1CCCC1)c1ccccc1-c1ccccc1	i	i	i	i	i
O=C(c1ccccc1)N1CCN(c2ccccc2F)CC1	i	i	i	i	i
Cc1cccc(N2CCN(S(=O)(=O)c3c(C(=O)N4CCC(C)CC4)c(C)n(C)c3C)CC2)c1C	nt	nt	nt	i	nt

Source: PubChem (National Center for Advancing Translational Sciences (NCATS))
